Only some compounds are listed: those with a hit (about 2% of all), similar ones and a draw of the others.
TDP43 rescue = rescues yeast growth from TDP-43 toxicity; TDP-43 expressing yeast growth rescue, BacTiter-Glo, 24 h; AID 652104; actives 1.8% (n = 410,000); Potency, µM (top dose mostly 46.1 µM), without a hit: at the top dose growth rescue (activation), usual class: activators; note: potency is the fitted concentration of half-maximal effect; % of control where 0% means no effect; nearly all actives have a fitted effect of over 50% in size
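Yeast cells expressing TDP-43 under galactose induction are exposed to compounds for 24 hr at 30 deg C. BacTiter-Glo luminescence measures growth, so protective compounds score as activators.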
LDHA block = blocks human lactate dehydrogenase A; actives 0.15% (n = 480,000); activity change, % (values are at about 110 or 230 µM); purified LDHA, NADH/diaphorase-resazurin fluorescence; active compounds read low; AID 1347041; P00338; in the data active = activity change below about -30%; inconclusive = mostly about -25% to -30%;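 note: plate controls were DMSO wells for no effect and wells without enzyme for full effect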
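Enzyme activity of human lactate dehydrogenase 5 (2 nM; 0.06 mM NADH, 0.2 mM pyruvate, 5 min, RT) is measured via a resazurin/diaphorase fluorescence readout of residual NADH.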
FUS suppressor = FUS proteinopathy suppression in yeast. actives 0.24% (n = 390,000). S. cerevisiae FUS-expressing, growth rescue, OD600, 24 h. Potency, µM (top dose mostly 76.6 µM), hits mostly activators;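 note: potency is the fitted concentration of half-maximal effect; plate controls were DMSO vehicle for no effect and reference control for full effect; nearly all actives have a fitted effect of over 55% in size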
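S. cerevisiae expressing FUS from galactose induction served as the toxicity model. Growth after 24hr at 30C, read as absorbance at 600 nm, indicates suppression of toxicity; compounds dosed at several concentrations.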
mIDH1 inhibitor = human IDH1 R132H inhibition; O75874; IDH1-R132H enzyme, NADPH consumption, diaphorase/resazurin fluorescence; Potency, µM (titrated, usually from 76.6 µM), without a hit: top-dose activity change, negative = inhibition, most hits filed as inhibitors; actives 0.093% (n = 390,000); AID 602179; note: potency is the fitted concentration of half-maximal effect; % is set by controls: 0 for no effect and ±100 for the full control effect; nearly all actives have a fitted effect of over 65% in size
Target sequence (O75874 whole entry R132H, stated change not applied): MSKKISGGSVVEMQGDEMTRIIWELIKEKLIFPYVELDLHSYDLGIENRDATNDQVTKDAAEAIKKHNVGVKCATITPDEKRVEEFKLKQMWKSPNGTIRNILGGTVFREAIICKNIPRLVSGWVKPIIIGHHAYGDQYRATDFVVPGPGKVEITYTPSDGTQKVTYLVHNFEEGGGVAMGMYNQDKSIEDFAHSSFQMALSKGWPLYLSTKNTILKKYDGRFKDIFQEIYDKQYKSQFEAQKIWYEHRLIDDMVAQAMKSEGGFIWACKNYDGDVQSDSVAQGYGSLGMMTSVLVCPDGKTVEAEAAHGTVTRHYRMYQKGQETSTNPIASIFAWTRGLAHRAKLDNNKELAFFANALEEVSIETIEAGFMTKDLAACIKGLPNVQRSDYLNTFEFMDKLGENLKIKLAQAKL
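IDH1-R132H (0.5 ug/mL dispensed) in pH 7.5 Tris buffer was preincubated 30 min with compound, then given a substrate mix of 0.016 mM NADPH and 2 mM alpha-KG for 80 min at room temperature; remaining NADPH was read by diaphorase/resazurin fluorescence.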
aSyn yeast inh = inhibitors of alpha-synuclein toxicity in yeast. Yeast expressing alpha-synuclein, growth rescue, BacTiter-Glo, 24 h. Potency, µM (highest dose often 46.1 µM), inactives show top-dose growth rescue (activation), usual class: activators. actives 0.14% (n = 370,000); note: potency is the fitted concentration of half-maximal effect; % of control where 0% means no effect; nearly all actives have a fitted effect of over 65% in size
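Galactose-induced alpha-syn yeast (OD600=0.02, raffinose-pregrown) + pinned cpd, 24 hr, 30 deg C; growth by BacTiter-Glo luminescence. Growth restoration scores as activation.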
Abeta rescue = restores growth of yeast expressing A-beta42 peptide | Potency, µM (doses to about 46.1 µM), actives largely listed as activators | yeast expressing A-beta42, growth rescue, OD600, 48 h; response scale: 0% DMSO, 100% iron-clioquinol control | AID 1347071 | actives 0.063% (n = 410,000); note: potency is the fitted concentration of half-maximal effect; nearly all actives have a fitted effect of over 55% in size
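Yeast growth medium received pinned compounds, then yeast cells expressing toxic A-beta were added; plates incubated at 30 C for 48 hr. Growth read as absorbance at 600 nm, normalized to DMSO and equimolar FeCl3 plus clioquinol controls.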
Active calls of the source: *; i = inactive; ? = inconclusive; · = no result shown; ! = not active in a repeat. Unless noted, calls come from the whole dose curve; as a rule, active = well fitted curve in the direction sought with a large enough effect; inconclusive = small, poorly fitted or top-dose-only effect, or another doubt; inactive = no such curve, though single readings can be large; an effect the other way counts as inactive or inconclusive.

SMILES | TDP43 rescue | LDHA block | FUS suppressor | mIDH1 inhibitor | aSyn yeast inh | Abeta rescue
O=C(O)c1cc([N+](=O)[O-])ccc1OC(F)F | · | 0 | · | · | · | ·
CC1CC(=O)Nc2cc(S(=O)(=O)NCCc3ccco3)ccc2S1 (stereo not given) | · | 3 | · | · | · | ·
COc1ccc(NC(=O)Nc2ccccc2SC)c(OC)c1 | -11% | -3 | i | 7% | 0% | i
COC(=O)C(C)(C)NC(=O)c1ccc2c(c1)NC(=O)CS2 | · | -4 | · | · | · | ·
c1ccc(-c2ccc(CN3CCNCC3)s2)cc1 | · | 12 | · | · | · | ·
Cc1ccc(-c2nc(C)c(CCNC(=O)c3cccs3)s2)cc1 | 16µM* | 6 | i | -3% | -19% | i
O=C1CC(c2c[nH]c3ccccc23)c2c(c3ccccc3[nH]c2=O)O1 (stereo not given) | · | -5 | · | · | · | ·
CC(=O)Nc1c(C(=O)c2ccccc2)oc2ccccc12 | 7.9µM* | 0 | i | 1% | · | i
Cc1ccc(CNC(=O)c2ccc(N3CCOCC3)c(NC(=O)Nc3cc(F)ccc3F)c2)cc1 | · | 10 | · | · | · | ·
CCCCc1c(CCC)c(=N)c2ccccc2n1C | -7% | -37* | i | 6% | 0% | i
CCc1nnc(NC(=O)c2nc(S(=O)(=O)Cc3cccc(C)c3)ncc2Cl)s1 | 11µM* | 3 | i | 0% | 17% | i
COc1ccc(-c2nc(CSCC(=O)N3CCN(c4cccc(C)c4)C(C)C3)c(C)o2)cc1OC (stereo not given) | 22µM* | 1 | ? | -5% | 8% | i
CC(C)COc1cccc(C(=O)Nc2ccc3oc(-c4ccncc4)nc3c2)c1 | · | 4 | · | · | · | ·
O=C(NCc1ccccc1)c1nc(S(=O)(=O)Cc2ccccc2)ncc1Cl | 10µM* | 3 | i | -4% | 21% | i
Cc1ccc(C(=O)NNC(=S)NC(=O)c2ccccc2)cc1 | ? | -3 | i | 1% | -32% | i
COc1cccc2c1C(=O)c1c(O)c3c(c(O)c1C2=O)C[C@@](O)(C(=O)CO)C[C@@H]3OC1CC(N)C(O)C(C)O1 (stereo not given in full) | -6% | 22 | · | -13% | ? | i
O=C(O)c1ccc(F)c(Cl)c1 | · | -8 | · | · | · | ·
CCOc1cc(Br)c(C2C(C#N)=C(N)Oc3cc4c(cc32)OCO4)cc1OCC (stereo not given) | · | 76 | · | · | · | ·
CC(=O)c1ccc(NC(=O)c2nc(-c3ccccc3)n(-c3ccc(C)cc3)n2)cc1 | 18µM* | -4 | ? | 0% | · | i
O=C(/C=C/Nc1ccc(Cl)cc1C(F)(F)F)c1ccc(Br)cc1 | · | 1 | · | · | · | ·
CC(=O)Nc1cc(-c2ccc(F)cc2)cn2c(-c3ccc(F)c(Cl)c3)cnc12 | 20µM* | 3 | i | · | -15% | i
CCCCNc1c(-c2cccc(-c3ccc(OC)cc3)c2)nc2cc(C)ccn12 | -82% | 0 | ? | -4% | -57% | i
NS(=O)(=O)c1ccc(O)c(NC(=O)c2ccc([N+](=O)[O-])cc2)c1 | · | -57* | i | 2% | 2% | i
CCCn1c(SCc2cc(=O)oc3c(C)c(C)ccc23)n[nH]c1=O | · | -6 | · | · | · | ·
O=Cc1c(-c2ccc(Cl)cc2)[nH]c2ccc(Br)cc12 | · | 1 | · | · | · | ·
SMILES | TDP43 rescue | LDHA block | FUS suppressor | mIDH1 inhibitor | aSyn yeast inh | Abeta rescue
Cc1nnc(-c2cccc(Br)c2)c2cn(-c3ccccc3Cl)nc12 | 10µM* | -2 | i | -6% | 10% | i
CC(=O)c1c(C)[nH]c(C(=O)OCc2cccc(Cl)c2)c1C | 16µM* | -2 | i | 4% | -9% | i
Cc1cc(Cl)ccc1OC(C)c1nc(-c2ccc(Br)o2)no1 (stereo not given) | · | 2 | · | · | · | ·
Cc1cc(C2=CC(=O)C[C@H](c3ccc(F)cc3)C2)ccc1F | 22µM* | -5 | i | 6% | 8% | i
CCOC(=O)C(C)Sc1nnc2c3ccccc3n(C)c2n1 (stereo not given) | ? | -2 | i | 7% | 2% | i
O=C(O)c1ccc(NCc2ccc(F)cc2)cc1 | · | -3 | · | · | · | ·
COc1ccccc1Cc1c(-c2ccc(C)cc2)nc2c(C)cc(Br)cn12 | 35µM* | -3 | ? | · | 11% | i
NNc1nc(-c2ccccc2)nc2sc3c(c12)CCCC3 | -3% | -4 | i | 11% | -4% | i
CCCCn1nnnc1C(c1ccccc1)N1CCN(c2ccc(C)cc2)CC1 (stereo not given) | 35µM* | -1 | i | · | 15% | i
COc1cc(NS(=O)(=O)c2ccc(C)cc2)c2ncccc2c1 | 11µM* | 7 | i | 9% | ? | i
CCc1ccc(NC(=O)CSc2nccn2-c2ccc(F)cc2)cc1 | 16µM* | 1 | i | -7% | · | ?
COCCN1C(=O)C(=O)/C(=C(/O)c2ccc(S(=O)(=O)N3CCOCC3)cc2)C1c1cccc(O)c1 (stereo not given) | -10% | -3 | i | -3% | 4% | i
CC1C[N+](=C2C=C(N3CCOCC3)CC(C)(C)C2)CC(C)O1 (stereo not given) | -2% | -57* | i | 12% | 1% | i
CCOC(=O)c1sc2nccc(N(C)C)c2c1N=CNOCc1c(F)cccc1Cl | 18µM* | 4 | i | 9% | 5% | i
O=C(O)c1ccc(N2N=C(c3ccccc3)CC2c2ccccc2)cc1 (stereo not given) | 13µM* | -10 | i | -10% | 0% | i
O=C(c1ccc2ncsc2c1)N1CCN(c2cccc(C(F)(F)F)c2)CC1 | 0% | -1 | ? | 0% | -2% | 18µM*
CC(=O)c1ccc(CN2CCCCC2)c(OC(C)C)c1 | · | 3 | · | · | · | ·
O=C(CCC(=O)c1ccccc1)Nc1ccccc1-c1ccccc1 | · | -7 | · | · | · | ·
COc1ccc(-c2csc(C(O)c3cccc(OC)c3)n2)cc1 (stereo not given) | 20µM* | -4 | i | · | 3.5µM* | ?
S=C(NCCSCc1ccc(Cl)cc1)Nc1ccccc1 | 25µM* | -3 | · | 0% | -15% | i
CCOC(=O)C1=C(N)N2C(=O)C(C)SC2=C(C(=O)OC)C1c1cccc(OC)c1 (stereo not given) | 20µM* | 0 | i | -3% | 1% | i
CCOc1nc(Nc2ccc(OC)cc2)nc(OCC)n1 | 22% | 0 | i | 4% | -4% | i
Cc1ccc(F)cc1Nc1ncnc(N)c1[N+](=O)[O-] | · | 1 | · | · | · | ·
